D2 ag-1: agonists of human D2 dopamine receptor (beta-arrestin); DiscoveRx PathHunter D2 beta-arrestin, luminescence, 90 min; 100% = 57 uM dopamine signal; activation, % (no concentration beside the values); hit rate 0.084% among 360,000; AID 624465; in the data active = activation above about 40%
Target sequence (P14416 whole entry, looked up): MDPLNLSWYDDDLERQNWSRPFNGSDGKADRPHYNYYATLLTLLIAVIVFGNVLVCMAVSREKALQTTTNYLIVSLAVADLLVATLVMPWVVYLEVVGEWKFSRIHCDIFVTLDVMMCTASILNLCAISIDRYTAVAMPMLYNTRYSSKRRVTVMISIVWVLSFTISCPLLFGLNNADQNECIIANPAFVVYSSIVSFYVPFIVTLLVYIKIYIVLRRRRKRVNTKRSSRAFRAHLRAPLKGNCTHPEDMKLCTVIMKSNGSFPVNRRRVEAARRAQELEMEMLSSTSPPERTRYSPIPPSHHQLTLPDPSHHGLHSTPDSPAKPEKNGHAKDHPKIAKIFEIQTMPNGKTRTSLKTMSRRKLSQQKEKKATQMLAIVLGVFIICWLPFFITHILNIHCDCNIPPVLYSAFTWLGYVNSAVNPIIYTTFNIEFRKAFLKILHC
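DiscoveRx PathHunter D2 beta-arrestin cells (2,100/well) attached overnight, then compound-stimulated 90 min at 37 C in HBSS/10 mM HEPES/0.1% Tween-20 buffer; beta-galactosidase complementation read by luminescence after 1 h at ambient temperature. Dopamine 57 uM final (EC100) as control.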
D2 PAM-1: D2 dopamine receptor (human) potentiation. AID 485347. potentiation, % at 10 µM. HEK293 T-REx D2, calcium flux, EC20 dopamine potentiation. hit rate 0.34% among 340,000. P14416;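 active = potentiation over 3 SD above the plate norm, cut at about 30% in these data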; also: 0% is about no effect
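Tetracycline-induced Hek293 Trex D2 cells, force-coupled to calcium, loaded with no-wash calcium dye. Compound added with 180 s kinetic read for agonism, then EC20 dopamine and a further 180 s read for potentiation.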
D2 antag: antagonizes the human D2 dopamine receptor; hit rate 2% among 340,000; P14416; inhibition, % at 10 µM; HEK293 TREx D2 cells, calcium flux, dopamine EC80; in the data active = inhibition above about 30%; inactive = below that, where a call was filed; also: 0% is about no effect
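HEK293 T-REx D2 cells, tet-induced, calcium dye no-wash. Cpd pintool add, 180 s kinetic, then EC80 DA, 180 s kinetic. Ca flux read.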
D2 ag-2: activates the human D2 dopamine receptor | HEK293 T-REx D2 cells, calcium flux agonist mode | activation, % at 2 µM | hit rate 0.53% among 340,000;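 active = activation over 3 SD above normal in the single-dose calcium agonist read, cut at about 30% in these data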; also: 0% is about no effect
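Tetracycline-induced HEK293 Trex cells with D2 receptor force-coupled to calcium signaling, plated overnight at 30 C and loaded with no-wash calcium dye. Calcium flux read kinetically for 180 s after compound addition; responses flag agonists.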
D2 PAM-2: positive allosteric modulators of human D2 dopamine receptor; P14416; DiscoveRx D2 beta-arrestin cells, luminescence, 90 min; 100% = 57 uM dopamine signal; potentiation, % (test concentration not listed); hit rate 0.23% among 360,000; AID 624464; in the data active = potentiation above about 50%
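PathHunter beta-arrestin assay in DiscoveRx D2 cells. Compounds were added with an EC20 of dopamine (50 nM final) for 90 min at 37 deg C. Luminescence was read 1 h after detection reagent, with 57 uM dopamine as the EC100 control.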
The depositor's hits bear a star; u = inconclusive; x = not tested or not shown. An excerpt weighted towards active compounds, which were near 2.4% of everything screened.

SMILES | D2 ag-1 | D2 PAM-1 | D2 antag | D2 ag-2 | D2 PAM-2
O=C1CC(c2cc(F)cc(F)c2)c2cc3c(cc2N1)OCO3 (centres undefined) | x | 19 | x | -1 | x
COc1ccc(CCNC(=O)C2Cc3ccccc3C(=O)O2)cc1 (centres undefined) | -1 | 9 | 8 | 1 | -4
CC(C)CNS(=O)(=O)c1ccc(OCC(=O)Nc2ccc3c(c2)OCCO3)cc1 | -19 | -2 | 18 | -3 | 0
Cc1cccc(C)c1NC(=O)CSc1nccn1C | x | -10 | x | 14 | x
O=C(Nc1ccccc1)c1ccc2nc(-c3ccco3)c(-c3ccco3)nc2c1 | 7 | 25 | 1 | -2 | u
COCCn1c(C)cc(O)c(C(c2ccccc2)N2CCC(C)CC2)c1=O (centres undefined) | x | 3 | x | x | x
O=C(CCCCn1c(=O)c2ccccc2n(Cc2cccc(Cl)c2)c1=O)NCc1ccc2c(c1)OCO2 | x | 3 | x | 0 | x
Cc1c(Cl)cccc1NC(=O)C(=O)NCC(c1cccnc1)N1CCN(c2ccccc2)CC1 (centres undefined) | x | -28 | x | 1 | x
CN1CCN(C(=O)CSc2nc(-c3cccs3)ccc2C#N)CC1 | 2 | 37* | -5 | -1 | -5
COc1ccc(N2C(=O)C(Cl)=C(N3CCN(Cc4ccccc4)CC3)C2=O)cc1 | -2 | x | x | x | 1
COc1cc(=O)[nH]c(SC(C)C(=O)Nc2ccc3ccccc3c2)n1 (centres undefined) | -1 | 37* | x | x | 0
COCCNC(=O)CN(C(=O)c1ccc(N2CCCC2)nc1)c1ccc(Cl)cc1 | -4 | 34* | 4 | 0 | -2
CN1CCN(c2nc(C#N)cc(-c3ccccc3)n2)CC1 | -2 | 5 | 22 | 0 | -38
COc1ccc(S(=O)(=O)NC2CCSc3ccccc32)cc1NC(C)=O (centres undefined) | -1 | 16 | -2 | 0 | -4
COCCn1c(-c2ccccc2)nc(=S)c2c1CC(C)(C)OC2 | -2 | 37* | 11 | 1 | 29
O=C(Nc1ccc2nn(-c3ccc(F)cc3)nc2c1)c1cccc2c(Cl)cccc12 | x | 7 | x | -1 | x
COc1ccc(NC(=O)c2cc(S(=O)(=O)N3CCOCC3)cn2C)c(OC)c1 | 2 | -7 | 41* | 1 | -2
CCN1CCN(C(=O)c2ccc(Sc3ccccc3Cl)c([N+](=O)[O-])c2)CC1 | 1 | -22 | 1 | 1 | -26
N/C(Cc1ccc(Cl)cc1Cl)=N\OC(=O)c1ccccc1 | 63* | -14 | -43 | 0 | 22
CCc1nc2cccnc2n1-c1ccc(CC(=O)Nc2cccc(C)c2C)cc1 | x | 0 | x | 0 | x
O=C(O)/C(=C\c1cccs1)Sc1nnc(-c2ccc(F)cc2)o1 | -2 | 1 | 35* | 1 | -3
CCN(CC)C(=O)C(C)OC(=O)c1ccc(O)cc1 (centres undefined) | 1 | 12 | 30* | 0 | 3
CSCCC(NC(=O)c1ccccc1)C(=O)NC1CC1 (centres undefined) | -3 | -1 | 11 | 0 | -16
COc1cc(/C=N/Nc2cc(C)nc(NS(=O)(=O)c3ccc(C)cc3)n2)ccc1O | 2 | 12 | 1 | -1 | -1
CN(C)CCNC(=O)c1coc(=O)c(Br)c1 | -3 | 4 | 6 | 0 | 20
SMILES | D2 ag-1 | D2 PAM-1 | D2 antag | D2 ag-2 | D2 PAM-2
C=CCNc1nc(SC)nc2ccsc12 | -1 | -4 | 32* | 0 | -18
O=C(NCc1cccnc1)Nc1cccc(C(F)(F)F)c1 | -1 | -12 | -10 | 0 | -15
O=C(O)c1cccc(-n2c(-c3cnccn3)n[nH]c2=S)c1 | 1 | -15 | 30* | 2 | -7
CC1(C(=O)NCc2ccc(F)cc2)Oc2ccccc2NC1=O (centres undefined) | 0 | -15 | 76* | 0 | 5
CCc1cc(C(=O)N2CCN(S(=O)(=O)c3ccc(Cl)cc3)CC2)sc1C | -2 | -19 | 39* | 0 | -8
Cc1cccc(C(=O)NCC(c2ccc3c(c2)OCO3)N2CCOCC2)c1 (centres undefined) | x | -5 | x | 1 | x
COc1ccc(OCC(=O)NNC(=O)c2cccs2)cc1 | 1 | 3 | 1 | 0 | 10
O=C(COc1cccc(Cl)c1)N1CCC(c2nc3ccccc3s2)CC1 | x | -7 | x | x | x
COc1cccc(Nc2nc(CC(C)=O)ns2)c1 | 0 | -11 | 33* | 0 | 10
COc1ccc(-c2[nH]ncc2CN2CCC(C(=O)c3ccc(F)cc3)CC2)cc1 | -4 | -23 | 83* | 0 | -26
COc1ccc(CCC(=O)Nc2cccc(Cl)c2)cc1 | -2 | -9 | -11 | 0 | -19
Cc1ccc(C(CC(=O)O)NC(=O)CN2C(=O)c3ccccc3C2=O)cc1 (centres undefined) | -7 | 0 | 43* | 1 | -8
CCc1ccccc1Nc1nn2c(=O)c3ccc(C(=O)NCc4cccs4)cc3nc2s1 | x | 13 | x | 0 | x
CC(C)Oc1cccc(C(=O)Nc2ccccc2N2CCOCC2)c1 | 2 | -2 | 33* | 0 | -2
COc1cc(C(=O)NC(C)c2ccc(-n3ccnc3)cc2)cc(OC)c1C (centres undefined) | -3 | 31* | 8 | -1 | -21
Cc1ccc(S(=O)(=O)N2CCOCC2)cc1C(=O)Nc1ccccc1C(=O)O | x | 16 | x | 1 | x
Cc1cccc(NC(=S)N2CCN(c3ccccn3)CC2)c1 | 1 | 2 | -11 | 2 | 11
O=[N+]([O-])c1ccc(S(=O)(=O)c2ccccc2)nc1 | 48* | 1 | -8 | 0 | -65
CCCCOc1ccc(Cc2c(COCC)[nH]c(=S)[nH]c2=O)cc1 | -4 | -11 | 35* | 1 | -15
CCN(CC)S(=O)(=O)c1ccc2c(c1)N(CC(=O)Nc1ccc(OC)cc1)C(=O)CS2 | x | 18 | x | -1 | x
Cc1cccc(Nc2nnc(-n3nc(C)cc3C)c3ccccc23)c1 | x | -24 | x | 9 | x
O=C(NCCCN1CCCCC1)c1ccc2c(c1)ncn2C1CCCC1 | -4 | -4 | 30* | 0 | -25
COc1ccc(NC(=O)N2CCCCCC2)c(OC)c1 | -1 | -2 | -7 | 0 | -13
Cc1ncc(CN2CCC(CO)(CCc3ccccc3)CC2)s1 | -3 | -38 | 81* | 1 | -23
O=C(Nc1ccc(NC(=O)C2CC2)nc1)c1cccc(F)c1 | -4 | -6 | -13 | 0 | -20
CC(C)N1CCN(S(=O)(=O)c2ccccc2)CC1 | -1 | 1 | 1 | 2 | 2
NS(=O)(=O)c1ccc2c(c1)C(=NO)c1cc(S(N)(=O)=O)ccc1-2 | 8 | -6 | -7 | 1 | -3
CCCOc1ccc(C(=O)NC(=S)NNC(=O)c2c(-c3ccccc3)noc2C)cc1 | -14 | -12 | 25 | 70* | -23
CCCCSCCCNC(=O)C1CCN(Cc2nc(-c3ccc(CC)cc3)oc2C)CC1 | x | 1 | x | 0 | x
